In article PMC7862700, “An all-to-all approach to the identification of sequence-specific readers for epigenetic DNA modifications on cytosine”:

Legend:
Experiment in all cases: DAPPL (digital affinity profiling via proximity ligation, sequencing); 10 mM Tris-HCl pH 7.5, 50 mM NaCl, 1 mM DTT, 4% glycerol, room temperature, 30 min; GST-TFs on glutathione beads, 16-mer random dsDNA library, 0.1% formaldehyde crosslink after washing; high values mean tight binding
FEV = target: T1, FEV (Homo sapiens, UniProt Q99581 1-238); details: protein: recombinant; tags: N-terminal GST; dsDNA, one strand shown
T1 sequence: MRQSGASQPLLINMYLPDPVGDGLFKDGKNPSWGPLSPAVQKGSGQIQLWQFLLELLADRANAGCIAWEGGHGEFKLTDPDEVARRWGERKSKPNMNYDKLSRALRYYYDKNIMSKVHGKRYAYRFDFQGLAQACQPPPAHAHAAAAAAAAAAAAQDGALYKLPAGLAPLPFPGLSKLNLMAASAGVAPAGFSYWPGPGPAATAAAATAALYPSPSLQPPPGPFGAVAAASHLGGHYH
Summary of the method: (§1)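 Binding signal is defined as a hexamer's read frequency for one factor over its frequency for the tag-only sample. To obtain reads, GST-fused human transcription factors were expressed in yeast, captured on glutathione beads, barcoded with DNA and pooled with that sample. Pools met 200 nmole of a 16-mer random double-stranded DNA library in Tris/NaCl/DTT/glycerol buffer for 30 min at room temperature before washing, 0.1% formaldehyde crosslinking, proximity ligation (BsaI/T4 ligase, 1 h, 37 °C), PCR and Illumina NextSeq500 sequencing.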

ETV5 = ETV5 (Homo sapiens, UniProt P41161 1-510); details: protein: recombinant; tags: N-terminal GST; dsDNA, one strand shown
Summary of the method: as §1

HSF1 = HSF1 (Homo sapiens, UniProt Q00613 1-529); details: protein: recombinant; tags: N-terminal GST; chain copies: 3; dsDNA, one strand shown
Summary of the method: as §1

SPIC = target: T2, SPIC (Homo sapiens, UniProt Q8N5J4 1-248); details: protein: recombinant; tags: N-terminal GST; dsDNA, one strand shown
T2 sequence: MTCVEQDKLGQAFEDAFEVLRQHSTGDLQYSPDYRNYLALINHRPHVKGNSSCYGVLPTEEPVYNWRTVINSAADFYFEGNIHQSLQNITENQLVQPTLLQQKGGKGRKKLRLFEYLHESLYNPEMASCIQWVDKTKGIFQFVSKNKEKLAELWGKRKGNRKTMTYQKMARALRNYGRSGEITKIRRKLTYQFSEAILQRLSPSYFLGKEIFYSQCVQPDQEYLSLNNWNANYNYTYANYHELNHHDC
Summary of the method: as §1

ELF4 = ELF4 (Homo sapiens, UniProt Q99607 1-663); details: protein: recombinant; tags: N-terminal GST; dsDNA, one strand shown
Summary of the method: as §1

ELK4 = target: T3, ELK4 (Homo sapiens, UniProt P28324-2 1-405); details: protein: recombinant; tags: N-terminal GST; dsDNA, one strand shown
T3 sequence: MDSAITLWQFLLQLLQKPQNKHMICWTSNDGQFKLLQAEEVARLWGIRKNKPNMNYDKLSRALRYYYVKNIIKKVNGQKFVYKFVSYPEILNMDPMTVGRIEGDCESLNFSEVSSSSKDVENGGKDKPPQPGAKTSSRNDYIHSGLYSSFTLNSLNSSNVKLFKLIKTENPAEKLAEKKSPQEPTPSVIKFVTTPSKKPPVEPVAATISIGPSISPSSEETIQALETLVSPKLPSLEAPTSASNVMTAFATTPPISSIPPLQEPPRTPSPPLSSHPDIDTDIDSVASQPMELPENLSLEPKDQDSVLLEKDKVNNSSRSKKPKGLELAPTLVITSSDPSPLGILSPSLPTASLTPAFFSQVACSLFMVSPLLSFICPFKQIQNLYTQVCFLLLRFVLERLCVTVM
Summary of the method: as §1

ETV2 = target: T4, ETV2 (Homo sapiens, UniProt O00321 1-342); details: protein: recombinant; tags: N-terminal GST; dsDNA, one strand shown
T4 sequence: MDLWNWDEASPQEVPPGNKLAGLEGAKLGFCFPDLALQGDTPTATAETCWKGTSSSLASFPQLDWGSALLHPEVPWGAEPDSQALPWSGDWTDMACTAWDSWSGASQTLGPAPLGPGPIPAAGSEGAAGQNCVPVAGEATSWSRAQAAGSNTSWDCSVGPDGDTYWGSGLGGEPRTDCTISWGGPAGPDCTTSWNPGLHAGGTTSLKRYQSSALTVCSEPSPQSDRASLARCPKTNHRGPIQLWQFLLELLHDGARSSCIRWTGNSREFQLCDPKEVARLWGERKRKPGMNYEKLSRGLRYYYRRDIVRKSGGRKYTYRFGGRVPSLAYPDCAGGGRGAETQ
Summary of the method: as §1

ELF3 = target: T5, ELF3 (Homo sapiens, UniProt P78545 1-371); details: protein: recombinant; tags: N-terminal GST; dsDNA, one strand shown
T5 sequence: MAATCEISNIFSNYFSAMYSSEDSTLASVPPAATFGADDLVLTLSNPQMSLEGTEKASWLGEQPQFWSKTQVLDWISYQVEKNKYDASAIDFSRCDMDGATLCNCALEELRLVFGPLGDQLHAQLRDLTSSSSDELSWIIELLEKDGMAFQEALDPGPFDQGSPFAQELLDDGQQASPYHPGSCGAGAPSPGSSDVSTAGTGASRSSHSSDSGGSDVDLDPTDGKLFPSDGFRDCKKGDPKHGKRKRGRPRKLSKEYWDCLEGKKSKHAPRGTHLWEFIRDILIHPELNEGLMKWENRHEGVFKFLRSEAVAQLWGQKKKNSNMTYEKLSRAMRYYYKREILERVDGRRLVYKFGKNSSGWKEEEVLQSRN
Summary of the method: as §1

CRX = CRX (Homo sapiens, UniProt O43186 1-299); details: protein: recombinant; tags: N-terminal GST; dsDNA, one strand shown
Summary of the method: as §1

ETV1 = ETV1 (Homo sapiens, UniProt P50549 1-477); details: protein: recombinant; tags: N-terminal GST; dsDNA, one strand shown
Summary of the method: as §1

ERF = target: T6, ERF (Homo sapiens, UniProt P50548 1-548); details: protein: recombinant; tags: N-terminal GST; dsDNA, one strand shown
T6 sequence: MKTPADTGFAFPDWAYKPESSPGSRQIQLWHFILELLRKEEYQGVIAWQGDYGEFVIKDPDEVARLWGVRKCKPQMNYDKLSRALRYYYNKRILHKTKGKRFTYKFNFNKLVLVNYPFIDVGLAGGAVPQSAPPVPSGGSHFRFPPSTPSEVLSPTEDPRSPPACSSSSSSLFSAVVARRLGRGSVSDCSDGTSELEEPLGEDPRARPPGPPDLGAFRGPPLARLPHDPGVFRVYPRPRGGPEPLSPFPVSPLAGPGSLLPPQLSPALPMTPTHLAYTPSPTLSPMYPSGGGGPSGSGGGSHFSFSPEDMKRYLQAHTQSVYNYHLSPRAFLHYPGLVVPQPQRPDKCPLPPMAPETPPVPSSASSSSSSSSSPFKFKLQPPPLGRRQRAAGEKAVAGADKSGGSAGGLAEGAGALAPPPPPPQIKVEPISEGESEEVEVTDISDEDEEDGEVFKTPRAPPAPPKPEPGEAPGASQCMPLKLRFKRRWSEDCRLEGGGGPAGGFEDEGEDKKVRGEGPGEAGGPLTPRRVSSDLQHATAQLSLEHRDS
Summary of the method: as §1

ETV3L = target: T7, ETV3L (Homo sapiens, UniProt Q6ZN32 1-361); details: protein: recombinant; tags: N-terminal GST; dsDNA, one strand shown
T7 sequence: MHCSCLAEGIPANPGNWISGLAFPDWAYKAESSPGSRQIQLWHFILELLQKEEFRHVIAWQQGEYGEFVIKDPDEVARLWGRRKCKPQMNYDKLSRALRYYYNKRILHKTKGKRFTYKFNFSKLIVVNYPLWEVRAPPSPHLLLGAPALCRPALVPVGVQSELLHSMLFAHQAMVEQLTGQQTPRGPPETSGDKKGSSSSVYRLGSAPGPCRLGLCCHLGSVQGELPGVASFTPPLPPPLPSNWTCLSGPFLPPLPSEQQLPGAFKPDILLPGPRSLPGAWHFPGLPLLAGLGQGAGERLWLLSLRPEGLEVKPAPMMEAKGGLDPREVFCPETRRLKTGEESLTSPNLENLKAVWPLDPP
Summary of the method: as §1

ETS2 = target: T8, ETS2 (Homo sapiens, UniProt P15036 1-469); details: protein: recombinant; tags: N-terminal GST; dsDNA, one strand shown
T8 sequence: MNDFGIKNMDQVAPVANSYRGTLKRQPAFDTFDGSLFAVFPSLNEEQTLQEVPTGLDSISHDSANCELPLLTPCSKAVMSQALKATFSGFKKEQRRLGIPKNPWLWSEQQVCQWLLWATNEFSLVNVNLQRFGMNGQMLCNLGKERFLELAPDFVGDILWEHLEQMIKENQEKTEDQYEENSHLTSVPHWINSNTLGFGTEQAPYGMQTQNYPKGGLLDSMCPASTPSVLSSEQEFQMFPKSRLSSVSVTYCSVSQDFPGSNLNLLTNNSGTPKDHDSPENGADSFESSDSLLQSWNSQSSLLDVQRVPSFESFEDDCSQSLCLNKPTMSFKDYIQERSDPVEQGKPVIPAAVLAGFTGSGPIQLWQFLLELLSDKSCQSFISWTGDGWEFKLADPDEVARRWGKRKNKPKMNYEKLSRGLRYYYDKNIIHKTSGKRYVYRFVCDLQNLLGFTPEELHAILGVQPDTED
Summary of the method: as §1

SPDEF = target: T9, SPDEF (Homo sapiens, UniProt O95238 1-335); details: protein: recombinant; tags: N-terminal GST; dsDNA, one strand shown
T9 sequence: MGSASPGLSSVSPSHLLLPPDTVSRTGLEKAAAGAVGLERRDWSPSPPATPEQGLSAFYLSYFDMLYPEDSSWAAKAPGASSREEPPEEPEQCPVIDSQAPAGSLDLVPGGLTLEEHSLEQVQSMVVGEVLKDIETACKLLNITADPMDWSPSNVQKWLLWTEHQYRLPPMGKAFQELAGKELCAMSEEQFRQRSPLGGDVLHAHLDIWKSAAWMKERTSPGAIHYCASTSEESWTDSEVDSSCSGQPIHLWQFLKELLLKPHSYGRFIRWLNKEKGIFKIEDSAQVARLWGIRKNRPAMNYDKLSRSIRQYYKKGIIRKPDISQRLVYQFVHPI
Summary of the method: as §1

ETV7 = target: T10, ETV7 (Homo sapiens, UniProt Q9Y603 1-341); details: protein: recombinant; tags: N-terminal GST; dsDNA, one strand shown
T10 sequence: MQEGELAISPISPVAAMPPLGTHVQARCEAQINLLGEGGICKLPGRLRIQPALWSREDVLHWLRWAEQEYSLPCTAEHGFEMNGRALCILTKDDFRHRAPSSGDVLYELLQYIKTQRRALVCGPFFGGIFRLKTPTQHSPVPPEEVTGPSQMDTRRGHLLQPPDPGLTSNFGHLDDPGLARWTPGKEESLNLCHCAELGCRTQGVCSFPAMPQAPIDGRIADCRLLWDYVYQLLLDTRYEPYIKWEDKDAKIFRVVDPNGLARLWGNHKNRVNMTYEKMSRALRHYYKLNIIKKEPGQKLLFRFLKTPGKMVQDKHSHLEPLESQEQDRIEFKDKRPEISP
Summary of the method: as §1

ELF5 = target: T11, ELF5 (Homo sapiens, UniProt Q9UKW6-2 1-255); details: protein: recombinant; tags: N-terminal GST; dsDNA, one strand shown
T11 sequence: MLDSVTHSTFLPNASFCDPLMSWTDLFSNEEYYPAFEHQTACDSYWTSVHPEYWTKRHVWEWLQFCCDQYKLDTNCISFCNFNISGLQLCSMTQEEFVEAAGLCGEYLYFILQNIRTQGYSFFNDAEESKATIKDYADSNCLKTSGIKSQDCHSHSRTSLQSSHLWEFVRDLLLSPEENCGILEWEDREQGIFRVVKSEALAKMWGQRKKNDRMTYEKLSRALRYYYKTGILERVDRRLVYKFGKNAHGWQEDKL
Summary of the method: as §1

ETV3 = target: T12, ETV3 (Homo sapiens, UniProt P41162-2 1-143); details: protein: recombinant; tags: N-terminal GST; dsDNA, one strand shown
T12 sequence: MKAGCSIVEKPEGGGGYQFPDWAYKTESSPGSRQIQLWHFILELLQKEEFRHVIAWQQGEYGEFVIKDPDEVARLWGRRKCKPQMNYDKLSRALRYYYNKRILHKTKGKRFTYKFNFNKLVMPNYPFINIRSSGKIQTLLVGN
Summary of the method: as §1

ETV6 = ETV6 (Homo sapiens, UniProt P41212 1-452); details: protein: recombinant; tags: N-terminal GST; dsDNA, one strand shown
Summary of the method: as §1

Chain of ETV1 (P50549 whole entry): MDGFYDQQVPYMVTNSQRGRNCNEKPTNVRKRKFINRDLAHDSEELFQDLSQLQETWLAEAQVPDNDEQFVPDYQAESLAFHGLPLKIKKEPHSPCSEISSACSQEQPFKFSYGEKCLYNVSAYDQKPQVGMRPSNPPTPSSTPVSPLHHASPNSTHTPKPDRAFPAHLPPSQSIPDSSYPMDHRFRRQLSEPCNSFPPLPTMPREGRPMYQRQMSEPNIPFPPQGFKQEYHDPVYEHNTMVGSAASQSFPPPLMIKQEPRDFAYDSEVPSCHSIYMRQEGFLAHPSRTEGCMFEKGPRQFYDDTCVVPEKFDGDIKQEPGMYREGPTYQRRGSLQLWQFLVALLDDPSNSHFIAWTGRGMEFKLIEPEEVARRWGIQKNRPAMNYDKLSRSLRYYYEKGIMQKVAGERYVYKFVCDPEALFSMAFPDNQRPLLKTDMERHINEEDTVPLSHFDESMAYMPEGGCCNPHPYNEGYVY
Chain of HSF1 (Q00613 whole entry): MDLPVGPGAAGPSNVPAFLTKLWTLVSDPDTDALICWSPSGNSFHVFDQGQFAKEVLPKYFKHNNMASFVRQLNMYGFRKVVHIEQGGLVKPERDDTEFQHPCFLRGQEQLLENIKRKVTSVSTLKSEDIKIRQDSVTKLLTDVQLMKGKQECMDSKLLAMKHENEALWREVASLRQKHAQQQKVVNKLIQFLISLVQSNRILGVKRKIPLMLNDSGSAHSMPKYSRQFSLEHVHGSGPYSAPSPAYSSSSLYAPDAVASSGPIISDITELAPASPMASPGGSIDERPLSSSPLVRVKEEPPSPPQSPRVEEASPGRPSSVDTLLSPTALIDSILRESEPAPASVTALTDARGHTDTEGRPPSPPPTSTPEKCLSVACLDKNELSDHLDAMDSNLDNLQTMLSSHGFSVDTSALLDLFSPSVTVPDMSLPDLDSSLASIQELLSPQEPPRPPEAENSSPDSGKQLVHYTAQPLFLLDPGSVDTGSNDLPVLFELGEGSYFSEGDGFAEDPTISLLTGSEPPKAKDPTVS
Chain of ETV6 (P41212 whole entry): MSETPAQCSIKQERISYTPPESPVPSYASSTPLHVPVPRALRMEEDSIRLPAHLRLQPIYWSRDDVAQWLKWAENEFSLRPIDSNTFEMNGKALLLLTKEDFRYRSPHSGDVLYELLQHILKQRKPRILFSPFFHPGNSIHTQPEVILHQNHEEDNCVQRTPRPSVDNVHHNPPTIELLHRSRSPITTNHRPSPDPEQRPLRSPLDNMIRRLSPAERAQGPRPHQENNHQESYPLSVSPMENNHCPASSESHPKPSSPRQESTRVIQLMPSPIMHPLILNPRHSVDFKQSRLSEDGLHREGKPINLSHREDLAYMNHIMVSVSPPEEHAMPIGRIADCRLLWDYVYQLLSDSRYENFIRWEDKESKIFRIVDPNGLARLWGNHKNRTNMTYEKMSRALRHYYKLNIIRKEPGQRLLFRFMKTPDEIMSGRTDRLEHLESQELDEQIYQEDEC
Chain of ELF4 (Q99607 whole entry): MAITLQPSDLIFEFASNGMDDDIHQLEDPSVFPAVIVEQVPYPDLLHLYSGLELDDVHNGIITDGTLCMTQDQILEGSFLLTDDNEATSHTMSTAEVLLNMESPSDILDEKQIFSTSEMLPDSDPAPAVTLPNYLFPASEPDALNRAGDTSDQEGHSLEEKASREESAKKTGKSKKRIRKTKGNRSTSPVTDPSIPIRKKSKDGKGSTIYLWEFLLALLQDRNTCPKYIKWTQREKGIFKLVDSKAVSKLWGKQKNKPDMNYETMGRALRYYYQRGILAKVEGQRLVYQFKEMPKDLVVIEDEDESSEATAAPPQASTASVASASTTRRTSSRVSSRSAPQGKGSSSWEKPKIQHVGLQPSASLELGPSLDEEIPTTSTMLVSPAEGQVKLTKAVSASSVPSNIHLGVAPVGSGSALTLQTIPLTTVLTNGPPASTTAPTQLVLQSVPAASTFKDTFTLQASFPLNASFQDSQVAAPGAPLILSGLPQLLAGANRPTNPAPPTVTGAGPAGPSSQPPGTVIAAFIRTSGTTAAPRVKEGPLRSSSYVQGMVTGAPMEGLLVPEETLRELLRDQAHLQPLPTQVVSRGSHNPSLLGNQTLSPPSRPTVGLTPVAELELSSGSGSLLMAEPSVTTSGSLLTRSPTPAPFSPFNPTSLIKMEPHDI
Chain of ETV5 (P41161 whole entry): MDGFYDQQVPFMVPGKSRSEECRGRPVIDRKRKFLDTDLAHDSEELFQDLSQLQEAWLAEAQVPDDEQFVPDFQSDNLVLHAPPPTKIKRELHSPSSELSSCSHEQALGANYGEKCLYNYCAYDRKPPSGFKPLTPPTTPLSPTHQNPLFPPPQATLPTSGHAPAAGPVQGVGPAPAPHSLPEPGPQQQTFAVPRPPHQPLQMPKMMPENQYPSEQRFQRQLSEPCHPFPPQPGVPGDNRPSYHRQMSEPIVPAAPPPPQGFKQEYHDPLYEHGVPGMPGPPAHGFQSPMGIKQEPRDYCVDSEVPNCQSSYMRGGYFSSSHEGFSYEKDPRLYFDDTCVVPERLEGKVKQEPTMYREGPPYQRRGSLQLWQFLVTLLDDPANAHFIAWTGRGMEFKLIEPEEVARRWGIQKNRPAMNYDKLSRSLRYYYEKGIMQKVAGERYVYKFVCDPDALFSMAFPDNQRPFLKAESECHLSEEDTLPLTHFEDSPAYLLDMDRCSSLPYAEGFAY
Chain of CRX (O43186 whole entry): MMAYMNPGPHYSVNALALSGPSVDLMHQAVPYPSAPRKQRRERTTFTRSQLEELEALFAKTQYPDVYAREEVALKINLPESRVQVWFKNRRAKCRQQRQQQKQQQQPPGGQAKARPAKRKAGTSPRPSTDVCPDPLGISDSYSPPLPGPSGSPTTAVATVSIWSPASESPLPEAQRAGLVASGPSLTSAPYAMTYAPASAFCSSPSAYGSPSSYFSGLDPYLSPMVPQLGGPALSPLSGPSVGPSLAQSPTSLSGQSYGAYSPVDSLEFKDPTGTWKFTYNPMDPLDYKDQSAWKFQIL

Sequence: AACTAA
- binding signal (FEV): 1.35 fold enrichment (6-mer frequency, TF over GST control)
- binding signal (ETV5): 1.39 fold enrichment (6-mer frequency, TF over GST control)
- binding signal (HSF1): 1.44 fold enrichment (6-mer frequency, TF over GST control)
- binding signal (SPIC): 1.3 fold enrichment (6-mer frequency, TF over GST control)
- binding signal (ELF4): 1.45 fold enrichment (6-mer frequency, TF over GST control)
- binding signal (ELK4): 1.3 fold enrichment (6-mer frequency, TF over GST control)
- binding signal (ETV2): 1.24 fold enrichment (6-mer frequency, TF over GST control)
- binding signal (ELF3): 1.3 fold enrichment (6-mer frequency, TF over GST control)
- binding signal (CRX): 1.84 fold enrichment (6-mer frequency, TF over GST control)
- binding signal (ETV1): 1.39 fold enrichment (6-mer frequency, TF over GST control)
- binding signal (ERF): 1.36 fold enrichment (6-mer frequency, TF over GST control)
- binding signal (ETV3L): 1.25 fold enrichment (6-mer frequency, TF over GST control)
- binding signal (ETS2): 1.4 fold enrichment (6-mer frequency, TF over GST control)
- binding signal (SPDEF): 1.31 fold enrichment (6-mer frequency, TF over GST control)
- binding signal (ETV7): 1.33 fold enrichment (6-mer frequency, TF over GST control)
- binding signal (ELF5): 1.38 fold enrichment (6-mer frequency, TF over GST control)
- binding signal (ETV3): 1.29 fold enrichment (6-mer frequency, TF over GST control)
- binding signal (ETV6): 1.42 fold enrichment (6-mer frequency, TF over GST control)
